Data from PubChem BioAssay (NCI).
This is part of a sample that, as a whole, favours compounds with a hit. Of some 79,000 tested, about 15% had one in any assay. No stated cut-off is given here; in the data, active means growth inhibition above about 70%; inactive means the rest.

Key:
[1] = NCI Yeast Anticancer Drug Screen. Data for the rad50 strain (AID 155);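 further: 0% = growth of vehicle-only cultures of the same strain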; conditions: S. cerevisiae rad50 strain growth inhibition; at 50.0 µM; hits give high values
Procedure, shortened: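 Inhibition values express reduced yeast growth in compound-treated cultures relative to vehicle-treated controls.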

[2] = NCI Yeast Anticancer Drug Screen. Data for the mec2-1 strain (AID 157); conditions: S. cerevisiae mec2-1 strain, at 50.0 µM, hits give high values
Procedure, shortened: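 Strain: mec2-1 (DNA repair/cell cycle alteration). Compound exposure, then growth measured; inhibition expressed relative to vehicle.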

[3] = NCI Yeast Anticancer Drug Screen. Data for the sgs1 mgt1 strain (AID 161);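 further: 0% = growth of cultures given vehicle only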; conditions: S. cerevisiae sgs1 mgt1 strain, at 50.0 µM, hits give high values
Procedure, shortened: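 Genetically altered yeast, compound exposure, growth inhibition relative to vehicle.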

[4] = NCI Yeast Anticancer Drug Screen. Data for the cln2 rad14 strain (AID 165);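 further: 0% = growth equal to vehicle treated cultures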; conditions: S. cerevisiae cln2 rad14 strain, at 50.0 µM, hits give high values
Procedure, shortened: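 Compounds are applied to the cln2 rad14 yeast strain, and growth is then compared with that of vehicle-treated cultures to give inhibition.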

[5] = NCI Yeast Anticancer Drug Screen. Data for the bub3 strain (AID 167); conditions: S. cerevisiae bub3 mutant strain, at 50.0 µM, hits give high values
Procedure, shortened: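 Steps: expose the mutant yeast strain to compound; grow alongside vehicle-treated cultures; measure growth; express inhibition against the vehicle cultures.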

[6] = NCI Yeast Anticancer Drug Screen. Data for the mlh1 rad18 strain (AID 175); conditions: S. cerevisiae mlh1 rad18 strain growth inhibition; at 50.0 µM; hits give high values
Procedure, shortened: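 Read-out is yeast growth inhibition, calculated against vehicle-only controls. The compound was applied to a strain engineered with DNA damage repair alterations.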

Measured: growth inhibition

O=C(O)CCC(=O)c1ccc(O)cc1
inactive: [1] -0.2% | [2] -27% | [3] -7.1% | [4] -14.7% | [5] -14% | [6] 13.6%

O=c1ccc(=O)c2c(=O)c3cc4[nH]c5ccccc5[nH]c4cc3c(=O)c12
inactive: [1] 2.25% | [2] -7.05% | [3] 0.55% | [4] 1.85% | [5] -5.6% | [6] 5.2%

CN1CCC/C1=N\c1ncn[nH]1
inactive: [1] 3.3% | [2] -21.1% | [3] -4.45% | [4] -65.3% | [5] -8.5% | [6] -2.85%

OCCOCCNc1ncnc2cc(Cl)ccc12
inactive: [1] -12.4% | [2] -14.7% | [3] 5.25% | [4] -14.2% | [5] 7.2% | [6] 4.2%

COc1ccc(OC)c(NC(=O)C2=C(C)NC(C)=C(C(=O)Nc3cc(OC)ccc3OC)C2c2cccc([N+](=O)[O-])c2)c1
inactive: [1] 1.05% | [2] 8.65% | [3] 1.9% | [4] -9.3% | [5] 7.5% | [6] 4.25%

COC(=O)c1nc2c3c(cccc3c1C(=O)OC)Nc1ccccc1-2
inactive: [1] -3.2% | [2] 9.65% | [3] 0.35% | [4] 28.5% | [5] 19.4% | [6] -39.4%

CC1O[C@@]2(CC[C@H]3[C@@H]4CCC5=CC(=O)CC[C@]5(C)[C@H]4CC[C@@]32C)C1=O (stereo partly specified)
inactive: [1] -0.55% | [2] 4.95% | [3] 11.4% | [4] -16.8% | [5] 26.9% | [6] 25.9%

CC(C)=C1CCC(CN(C)C)C1=O (stereo unspecified)
inactive: [1] 30.4% | [2] 4.7% | [3] 35% | [4] 5.35% | [5] -18.9% | [6] 7.55%

CCOC(=O)c1c[nH]c(=S)n(C)c1=O
inactive: [1] -6.6% | [2] -10.2% | [3] -6.65% | [4] -14.1% | [5] 0.4% | [6] 2.1%

N#Cc1c(F)cccc1N1CCSCC1
inactive: [1] 3.5% | [2] -17.8% | [3] 14.3% | [4] 25.4% | [5] 11.5% | [6] -0.55%

NNC(=S)N/N=C\c1ccnc2ccccc12
inactive: [1] 9.05% | [2] 2.85% | [3] 36.6% | [4] 28.7% | [5] 30.2% | [6] 23.4%

CCOc1ccc2nc(NC(=O)C(=O)C(C#N)CC(C)(C)C=O)sc2c1 (stereo unspecified)
inactive: [1] -13.8% | [2] -22.8% | [3] -17.6% | [4] 7.7% | [5] -12.6% | [6] -28.1%

CC1C(=O)C(O)CC2C1(C)CCC1C2(C)CCC2(C)C3CC(C)(C)CCC3(C)CCC12C (stereo unspecified)
inactive: [1] -7.2% | [2] -2.6% | [3] -6.45% | [4] 1.2% | [5] 5.45% | [6] -4.7%

Cc1csc(C)[n+]1CC(=O)c1ccccc1
inactive: [1] -10% | [2] -5.45% | [3] -8.4% | [4] -20.2% | [5] -6.1% | [6] -29.1%

N#CC(c1ccccc1)N1CCCN(C(C#N)c2ccccc2)C1c1ccccc1O (stereo unspecified)
inactive: [1] 31.4% | [2] -8.65% | [3] -6.85% | [4] 17.9% | [5] 18.4% | [6] 13.2%

COc1ccc(OC)c(CSc2ccc(OC)c(OC)c2)c1
inactive: [1] 18.7% | [2] 31.9% | [3] 43.8% | [4] 13.8% | [5] 57.9% | [6] 33%

CCOC(=O)N1N=NC(c2ccccc2)C1(c1ccccc1)N1CCOCC1 (stereo unspecified)
inactive: [1] 38.8% | [2] -14.8% | [3] 30.3% | [4] 4.05% | [5] 10.4% | [6] 8.7%

O=C1Cc2ccccc2CN1
inactive: [1] -6.95% | [2] 13.3% | [3] -3.5% | [4] 19.6% | [5] 2.15% | [6] 32.3%

CC(C)C1CCC(C)(C(N)=O)C1 (stereo unspecified)
inactive: [1] 8.2% | [2] 2.65% | [3] -1.3% | [4] -23.4% | [5] -8.25% | [6] -2.1%

C[Si](C)(C)N1N=NC2C(=O)N(c3ccccc3)C(=O)C21 (stereo unspecified)
inactive: [1] -10.4% | [2] -0.5% | [3] -13.4% | [4] 0.1% | [5] 0.4% | [6] -7.4%

Oc1ccccc1/C=N/Nc1nc(N/N=C/c2ccccc2O)nc(N/N=C/c2ccccc2O)n1
inactive: [1] 25.3% | [2] 20.5% | [3] 27.4% | [4] 16.9% | [5] -6.7% | [6] 15.9%
